# Laboratory results as given in the supplement of paper PMC7595190.
# A number with no mark means an inactive call.
# Assays:
# CMK = experiment: CellTox Green cytotoxicity fluorescence relative to DMSO vehicle (fold of vehicle RFU); higher = more cell death (loss of membrane integrity), active = 2 or more
# How it was run: (§1)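 Three cell lines, MV4-11, CMK and Kasumi-1, were seeded at 4.0 × 10^4 cells per well into 96-well black optical-bottom plates containing CellTox Green reagent from the start. Compounds from the Selleckchem apoptosis library were diluted in DMSO, added one at a time at final 0.01, 0.1 or 1 µM with 0.1% DMSO as vehicle, and incubated at 37 °C in 5% CO2. Readings at 24, 48 and 72 h used excitation at 485 nm and emission at 520 nm. Values give cytotoxicity, taken as loss of membrane integrity, as fluorescence in fold of the DMSO vehicle.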
# Kasumi-1 = experiment: as above
# How it was run: as §1
Compound,"CellTox Green cytotoxicity fluorescence (CMK; 0.01 µM, 24 h)","CellTox Green cytotoxicity fluorescence (CMK; 0.01 µM, 48 h)","CellTox Green cytotoxicity fluorescence (CMK; 0.01 µM, 72 h)","CellTox Green cytotoxicity fluorescence (CMK; 0.1 µM, 24 h)","CellTox Green cytotoxicity fluorescence (CMK; 0.1 µM, 48 h)","CellTox Green cytotoxicity fluorescence (CMK; 0.1 µM, 72 h)","CellTox Green cytotoxicity fluorescence (CMK; 1 µM, 24 h)","CellTox Green cytotoxicity fluorescence (CMK; 1 µM, 48 h)","CellTox Green cytotoxicity fluorescence (CMK; 1 µM, 72 h)","CellTox Green cytotoxicity fluorescence (Kasumi-1; 0.01 µM, 24 h)","CellTox Green cytotoxicity fluorescence (Kasumi-1; 0.01 µM, 48 h)","CellTox Green cytotoxicity fluorescence (Kasumi-1; 0.01 µM, 72 h)","CellTox Green cytotoxicity fluorescence (Kasumi-1; 0.1 µM, 24 h)","CellTox Green cytotoxicity fluorescence (Kasumi-1; 0.1 µM, 48 h)","CellTox Green cytotoxicity fluorescence (Kasumi-1; 0.1 µM, 72 h)","CellTox Green cytotoxicity fluorescence (Kasumi-1; 1 µM, 24 h)","CellTox Green cytotoxicity fluorescence (Kasumi-1; 1 µM, 48 h)","CellTox Green cytotoxicity fluorescence (Kasumi-1; 1 µM, 72 h)"
COc1cc([C@@H]2c3cc4c(cc3[C@H](O)[C@H]3COC(=O)[C@@H]23)OCO4)cc(OC)c1OC [Picropodophyllin],0.955,0.958,0.973,1.06,1.23,1.08,1.34,2.12 (active),1.58,0.945,0.978,0.997,0.993,0.999,1.06,1.16,1.35,1.48
CC[C@H](C)[C@@H]([C@@H](CC(=O)N1CCC[C@H]1[C@H](OC)[C@@H](C)C(=O)N[C@H](C)[C@@H](O)c1ccccc1)OC)N(C)C(=O)[C@@H](NC(=O)[C@@H](NC)C(C)C)C(C)C [Monomethyl auristatin E],1.24,1.82,1.43,1.52,2.24 (active),1.56,1.97,2.64 (active),1.78,1.06,1.27,1.44,1.17,1.42,1.53,1.31,1.56,1.62
CC1=C(O)C(=O)C=C2C1=CC=C1[C@@]2(C)CC[C@@]2(C)[C@@H]3C[C@](C)(C(=O)O)CC[C@]3(C)CC[C@]12C [Celastrol],0.959,0.961,0.98,0.946,0.94,0.932,2.38 (active),3.09 (active),2.25 (active),0.916,0.923,0.903,0.954,0.962,0.952,1.23,1.43,1.47
COc1cc(C)[nH]c(=O)c1CNC(=O)c1c(C)n([C@H](C)C2CCOCC2)c2ccccc12,0.942,0.948,0.965,0.936,0.944,0.919,0.949,0.973,0.965,0.935,0.952,0.966,0.97,0.948,0.954,1.03,0.982,0.976
COc1ccc2c(c1)/C(=C/c1cnc[nH]1)C(=O)N2,0.911,0.923,1.04,0.922,0.924,1.05,0.934,0.914,0.881,0.934,0.941,0.971,0.976,0.981,0.966,0.881,0.948,0.963
